Bioassay records from PubChem.
DUSP3 inh = inhibitors of human VHR1 phosphatase (DUSP3). P51452. recombinant VHR phosphatase, pNPP absorbance. inhibition, % at 13.3 µM. actives 0.52% (n = 290,000). AID 1654; in the data active means inhibition above about 50%
Target sequence (P51452 whole entry, looked up): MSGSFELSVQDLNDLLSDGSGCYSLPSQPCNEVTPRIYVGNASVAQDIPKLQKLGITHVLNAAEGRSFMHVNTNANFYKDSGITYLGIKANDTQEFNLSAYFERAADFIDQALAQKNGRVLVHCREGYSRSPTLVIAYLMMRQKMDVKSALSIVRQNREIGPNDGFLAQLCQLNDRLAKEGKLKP
RecA intein inh = blocks M. tuberculosis RecA intein splicing. AID 2221. inhibition, % (concentration not given with the values). actives 0.75% (n = 290,000). cell-free RecA intein splicing, fluorescence. P9WHJ3; in the data active means inhibition above about 30%;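 further: 0% = vehicle wells and 100% = reference inhibitor control wells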
SARS 3CLpro inh = SARS-CoV 3CLpro protease inhibition. P0C6X7. recombinant SARS-CoV 3CLpro, quenched FRET peptide cleavage. inhibition, % at 6 µM. actives 0.14% (n = 290,000). AID 1706; in the data active means inhibition above about 12%
CCHF vOTU inh = blocks the CCHF virus ovarian tumor domain protease | CCHFV vOTU protease, Pep-AMC fluorescence | inhibition, % at 11.5 µM | actives 0.55% (n = 370,000) | AID 651958; in the data active means inhibition above about 30%; further: 0% = vehicle wells with enzyme and 100% = no enzyme wells
The depositor's hits bear a star; · = no result given. The list is not random: actives were taken first. Their share in the collection is about 1.5%.

SMILES | DUSP3 inh | RecA intein inh | SARS 3CLpro inh | CCHF vOTU inh
Nc1cc(-c2ccccc2)ccc1O | -10 | -7 | 2 | -2
O=C(c1ccco1)N1CCC(Oc2cccnc2)CC1 | · | · | · | 2
O=C(NNC(=O)c1cc2cc(Br)ccc2oc1=O)c1ccc(O)cc1O | 60* | 25 | 1 | -4
CCN(CC)CCNC(=O)CSc1c2c(nc3cc(Cl)ccc13)CCCC2 | 14 | 35* | -1 | 3
O=C(CSCCO)Nc1ccc([N+](=O)[O-])cc1 | 52* | -1 | 3 | 10
Cc1ccc(-c2cc(-c3ccc(C)cc3)[n+](-c3ccc(C(=O)[O-])cc3)c(-c3ccc(C)cc3)c2)cc1 | · | 40* | · | -2
O=[N+]([O-])c1ccc(/C=[N+](\[O-])CCO)o1 | 53* | -455 | -2 | 26
O=C1NC(=O)C(=Cc2ccccc2[N+](=O)[O-])C(=O)N1 | · | · | · | 4
Nc1ccc2[nH]ncc2c1 | 9 | 61* | -3 | 8
Cc1ccc(NCCc2ccc(C)nc2)cc1 | 28 | -1 | 5 | 3
CC1(C(=O)NS(=O)(=O)C2CC2)CCCN(C(=O)c2cccc(Cl)c2)C1 (stereo not given) | · | · | · | 1
CCCCn1nnnc1C(c1cc2ccccc2o1)N(Cc1ccccc1)Cc1ccccc1 (stereo not given) | · | · | · | 4
N#C/C(=C\c1ccc([N+](=O)[O-])o1)c1nc2ccccc2[nH]1 | 52* | 11 | 0 | -3
CC1CCN(c2ccc(/C=N/n3nnnc3N)cc2[N+](=O)[O-])CC1 | 44 | 4 | 2 | 8
CCC(C)NC(=O)c1c(N)n(Cc2ccc3c(c2)OCO3)c2nc3ccccc3nc12 (stereo not given) | 4 | 41* | 0 | 16
COC(=O)Cc1c(C)c2ccc(OCC(=O)N(C)C)cc2oc1=O | 51* | 3 | 3 | -62
CCn1c(=O)n(CC)c2cc(N3CCCC3)c(NC(=O)c3ccc(C)cc3)cc21 | 56* | -5 | 3 | -7
CN(C)c1ccc(NC(=O)c2ccc(N3CCOCC3)nc2)cc1 | 52* | 1 | -1 | -1
CCNC(=O)C1CCCN(Cc2cc(-c3ccccc3)on2)CC1 (stereo not given) | · | · | · | -8
CCOC(=O)N1CCN(c2c(-c3ccc(C)cc3)c(=O)c2=O)CC1 | 54* | · | -4 | -5
COc1ccc(NC(=O)C2CCN(C(=O)[C@@H]3Cc4ccccc4CN3C(=O)OC(C)(C)C)CC2)cc1 | 16 | -5 | -3 | 11
COc1cccc(-c2cc3nc(NCc4ccccc4F)n(C)c(=O)c3s2)c1 | · | · | · | 10
Cc1cccc(C)c1OCc1nnc(SCC(=O)Nc2ccc(N3CCOCC3)cc2)o1 | 54* | -4 | -5 | -2
O=Cc1s/c(=N\S(=O)(=O)c2ccccc2)n(CCCCl)c1Cl | 18 | 95* | 1 | 0
O=Cc1ccnc(-c2ccc(OC(=O)c3ccco3)cc2)n1 | 17 | 36* | -5 | -14
SMILES | DUSP3 inh | RecA intein inh | SARS 3CLpro inh | CCHF vOTU inh
N=C1CCCN1c1ccccc1O | -22 | -5 | 2 | -12
O=c1cc(-c2ccccc2)oc2ccccc12 | · | · | · | 2
COc1ccccc1-c1n[nH]c(=S)n1Cc1ccccc1 | 11 | 0 | 2 | 2
O=C1COc2ccc(C(=O)COC(=O)Cc3ccsc3)cc2N1 | 17 | 2 | 1 | 0
COC(=O)c1c(NC(=O)/C=C/C(=O)O)sc(C)c1-c1ccc(C)cc1 | 38 | 43* | 1 | 6
CCN(CC(=O)Nc1ccc(NC(C)=O)cc1)C(=O)C(c1ccccc1)c1ccccc1 | 51* | 3 | 1 | 2
NC(=O)c1ccsc1NC(=O)CS(=O)(=O)c1ccc(Cl)cc1 | 56* | -2 | -1 | 5
CCCNC(=O)C1(C)CCN(Cc2ccc(OCc3ccccc3)cc2)C1 (stereo not given) | · | · | · | 24
Nc1cc2nsnc2cc1Br | 52* | -2 | 0 | 97*
CC(NC(=O)Nc1nccs1)(C(F)(F)F)C(F)(F)F | 8 | 1 | -3 | -1
CCCCN(CC)CCNC(=O)c1ccc2c(Cl)c3c(nc2c1)CCC3 | 57* | 2 | -7 | -10
CCC1CCCCN1CC(=O)c1c(C)[nH]c2cc(C)ccc12 (stereo not given) | 52* | -1 | 4 | 4
O[C@@H](Cc1ccccc1)[C@@H](/C=C/c1ccccc1)N(Cc1ccccc1)Cc1ccccc1 | · | · | · | 5
Cc1cc(NC(=O)CSc2nnc(CNC(=O)c3c(F)cccc3F)o2)no1 | 53* | 3 | 6 | 12
CC1(Cc2ccc3c(c2)OCO3)C(=O)Nc2ccc(-c3cccc(C(F)(F)F)c3)cc21 (stereo not given) | · | · | · | -2
Cc1ccc(CN2CCCN(Cc3ccc(F)cc3Cl)S2(=O)=O)cc1 | 53* | 14 | -5 | 3
COc1ccc(-c2nc(-c3ccccn3)ncc2S(C)(=O)=O)cc1 | 36 | -3 | 5 | -5
CCOC(=O)C1CCCN(C2=NC(=O)/C(=C/c3ccc(N(C)C)cc3)S2)C1 (stereo not given) | 53* | -23 | -4 | 7
O=C(O)c1ccc(N=Nc2c(O)[nH]c3ccc(Br)cc23)cc1 | · | -1 | 1 | 19
CCCOC(=O)CSC1=C(C#N)C(c2ccccc2Cl)CC(=O)N1 (stereo not given) | 50* | 0 | 0 | -7
Cc1ccsc1C(=O)NN=C1CCCCCC1 | 53* | 1 | -1 | 13
CC1CN(C(=O)CCC(=O)NCCCN2C(C)CCCC2C)c2ccccc2O1 (stereo not given) | 53* | 2 | -7 | -4
COc1ccc(F)cc1-c1cc(NC(C)=O)c2ncc(-c3cccc(C(F)(F)F)c3)n2c1 | · | · | · | 17
CCCc1cc(=O)oc2c(C)c(OCC(=O)c3ccc(N4CCCC4)cc3)ccc12 | 58* | · | 2 | 4
O=C(Nc1ccccc1C(F)(F)F)OCCN1C(=O)CCC12CCC(c1ccccc1)CC2 (stereo not given) | · | · | · | 4
SMILES | DUSP3 inh | RecA intein inh | SARS 3CLpro inh | CCHF vOTU inh
CCN(c1ccccc1)S(=O)(=O)c1ccc(Cl)c(NC(=O)CN2C(=O)NC3(CCCC3)C2=O)c1 | 15 | 2 | 6 | 1
COc1cccc(/C=C2\SC(=S)N(CCCC(=O)N3CCCCC3CCO)C2=O)c1 (stereo not given) | 6 | 0 | 0 | 14
O=C(CNCc1cccs1)Nc1ccc(OC(F)(F)F)cc1 | · | -4 | -2 | -4
COC(=O)CN(C)C(=O)c1ccc(OC)c(OC2CCN(C(C)C)CC2)c1 | 57* | -3 | -8 | -11
O=S1(=O)CC(N2CCN(Cc3ccccc3F)CC2)CN1Cc1cn(Cc2cccc(Cl)c2)nn1 (stereo not given) | · | · | · | 2
CC1=NN(c2ccc(C(=O)O)cc2)C(=O)CC1 | 0 | -1 | 2 | -8
COc1ccc(S(=O)(=O)N(C)[C@H]2C[C@H]3c4cc(Oc5ccccc5C)ccc4CCN3C(=O)[C@H]2[C@H](C)O)cc1 | · | · | · | 16
CCOc1ccc2nc(NC(=O)CN3CCC(n4nnc5cc(F)ccc54)CC3)sc2c1 | 6 | 3 | 1 | -7
COc1cccc(NC(=S)/C(=C(\[O-])c2ccc(C)c([N+](=O)[O-])c2)[n+]2ccccc2)c1 | 25 | 37* | -2 | -20
COc1ccc(CC2=C(O)c3ccccc3C(=O)C2=O)cc1 | 9 | 2 | 3 | -5
CCOc1ccccc1N(C)S(=O)(=O)c1ccc2c(c1)CC(C)N2C(=O)C1CC1 (stereo not given) | 50* | 1 | -4 | -2
Cc1ccc(-n2[nH]c(C)c(/C=N/Nc3ccc([N+](=O)[O-])cc3[N+](=O)[O-])c2=O)cc1C | 50* | 4 | -3 | -1
CC(C)(Cc1ccc(O)cc1)NC(=O)SCc1ccccc1 | 51* | -3 | 6 | 7
